Reference: PubChem BioAssay (NCATS)
Inconclusive results are not listed. A number with no mark means an inactive call. The source made the active and inactive calls. The call rests on the fitted dose curve; in most records, active means well fitted cell-killing curve with a large enough effect; inconclusive means small, poorly fitted or top-dose-only effect, or effect the other way; inactive means no such curve, though single readings can be large or run the other way.

Assay: Viability qHTS for spleen associated tyrosine kinase inhibitor (SYKi) naive MV4-11 cells (AID 1963823); further: nearly all actives have a fitted effect of over 40% in size
Details: MV4-11 AML viability, CellTiter-Glo luminescence, 72 h; series mostly up to 45 µM; viability (% of control): at the top concentration
Summary of the method: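 In this viability screen, compounds acted on SYK inhibitor naive MV4-11 cells for three days (72 hr, 37 C). Remaining viable cells were measured by CellTiter-Glo luminescence following a 10 min room-temperature development.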
Potency means the concentration at half of the fitted maximal effect.

SMILES	viability (% of control)	Potency
N#CC1C(=O)N=C(c2cc(Cl)ccc2O)C=C1c1cc(OCc2ccccc2)cc(OCc2ccccc2)c1 (stereo unspecified)	81.1%	
CC1=CC(=O)C(C(C)C)=CC1=O	81.2%	
COc1ccccc1NC(=O)OCC1CCN(C(=O)OC(C)(C)C)CC1	61.5%	
C/C=C/C=C/C=C/C(=O)O[C@@H]1C=C(CO)[C@](O)(CO)[C@@]2(C)CCCC(C)(C)[C@H]12		16.1 µM (active)
CC1CCC2C(C)(C)C(O)CCC2(C)C12Cc1c(O)cc3c(c1O2)CN=C3N (stereo unspecified)	71.2%	
O=c1[nH]c2ccccc2n1CCCN1CCN(C(c2ccccc2)c2ccccc2)CC1		15 µM (active)
CC(C)[C@@H](c1ccc(C(F)(F)F)cc1CN(Cc1cc(C(F)(F)F)cc(C(F)(F)F)c1)c1nnn(C)n1)N1CCC(C(=O)O)CC1		16.4 µM (active)
Oc1cccc(Nc2ccnc3[nH]c4ccccc4c23)c1		1.84 µM (active)
CC(=O)OCC1=C[C@@H]2OC(=O)C3=CO[C@@H](O[C@@H]4O[C@H](CO)[C@@H](O)[C@H](O)[C@H]4O)[C@H]1[C@@H]32	60.2% [at 17.3 µM]	
COc1cc2c(cc1O)C1(Cc3ccc4c(c3C1=O)OCO4)N(C)CC2 (stereo unspecified)	64.5%	
CC1C(=O)CC2C3CCC(C(=O)O)C12CC3(C)CO (stereo unspecified)	49.7%	
